Test [1] is described as follows: AP1 Signaling Pathway (AID 357).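 Also: ME-180 reporter cells stimulated with EGF at its EC50 level; % is scaled to controls: 0 for no effect and ±100 for the full control effect.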 The essentials: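 A ratiometric CCF4 readout (405 nm excitation; 460 and 530 nm emission) quantified AP-1-driven beta-lactamase in ME-180 cells after 5 h with compound and EC50 EGF; AC50 values were derived for activators and inhibitors.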
The nature of test [2]: NFAT Signaling Pathway (AID 444).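 Also: carbachol stimulus at about its EC50 of 1 µM final; % is scaled to controls: 0 for no effect and ±100 for the full control effect.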 As to conditions: Jurkat NFAT-bla M1, carbachol, beta-lactamase ratio, 5 h. The essentials: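 Jurkat cells with NFAT-driven β-lactamase reporter and co-expressed M1 receptor, stimulated with carbachol (final 1 uM, ~EC50), compound titration, 5 h at 37 °C. CCF4 loaded 1 h at RT; 460/530 nm ratio gave %activity and AC50.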
The nature of test [3]: Stat Signaling Pathway (AID 446).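 Also: ME-180 cervical cancer cells given 40 pM IL-6 alongside compound; SIE-controlled beta-lactamase reporter measured as 460/530 nm FRET emission ratio; % is scaled to controls: 0 for no effect and ±100 for the full control effect.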 The essentials: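 Compound effects on IL-6-induced STAT reporter activity were measured in ME-180 cells. After overnight culture, cells were co-treated with 40 pM IL-6 for 5 hrs before beta-lactamase substrate loading at room temperature.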
Test [4] addresses Mitogen-activated protein kinase 10 (Mus musculus) (UniProt Q61831). Description: JNK3 AlphaScreen Assay (AID 530).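 Also: kinase came from lysate of stimulated human HepG2 cells; signal reports phosphorylation of biotinylated GST-cJun 1-79 at Ser73 with 10 µM ATP; % is scaled to controls: 0 for no effect and ±100 for the full control effect.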 The essentials: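 Activity was read by AlphaScreen after JNK3-containing HepG2 lysate (cytokine pre-activated) phosphorylated biotinylated GST-cJun with 10 uM ATP at room temperature. Phospho-Ser73 cJun antibody with Protein-A acceptor beads provided detection.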

For test [5], the target named is 3',5'-cyclic-AMP phosphodiesterase 4B (Homo sapiens) (UniProt Q07343). Kind of test: qHTS Assay for Inhibitors of PDE-IV (AID 607; active = well fitted activation curve with a large enough effect in the main read-out, with a control signal flat, not every such curve was filed as active; also: % of control where 0% means no effect). In short, it runs like this: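 ACTOne HEK293 cells carry a modified cAMP-gated CNG channel and express endogenous PDE4; plated 1000 cells/well, compounds up to 22.9 uM final. Membrane-potential dye fluorescence (ex 535/em 590) was read; parental cells received 10 uM forskolin + 100 uM RO 20-1724.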

The target in test [6] is Cytochrome P450 1A2 (Homo sapiens) (UniProt P05177). Description: p450-cyp1a2 (AID 410; calls by dose curve; also: potency is read from the fitted curve at half-maximal effect;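 as to activity change, negative = inhibition: -100% = full effect of reference inhibitor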). The essentials:
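O-Demethylation of luciferin 6' methyl ether by human CYP1A2 is monitored as luciferase luminescence. Substrate sits at Km (100uM); enzyme is 20nM. Values are scaled to 57 uM furafylline as maximal inhibition.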

Test [7] has as its target Glucocorticoid receptor (Homo sapiens) (UniProt P04150). Description: GR-GFP Redistribution (AID 450;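 active = compounds whose dose series gives a full or clear partial fitted curve of increased nuclear translocation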; also: potency is read from the fitted curve at half-maximal effect). The conditions noted are these: U2OS GR-GFP nuclear translocation, laser cytometry, 2 h.
A short description of test [8]: Cell Viability - HepG2 (AID 433; calls by dose curve;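 also: potency is read from the fitted curve at half-maximal effect; cells exposed to compound for 40 hours; potency for ATP loss meaning cytotoxicity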). As to conditions: qHTS. The essentials: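 Read-out is luciferase-based quantitation of cellular ATP as a measure of viable HepG2 cells after 40 h treatment at 37 °C. Signal decrease is scaled between DMSO-only and 100 uM tamoxifen controls, with AC50 fitted by the Hill equation.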
Test [9] can be described thus: Cell Viability - N2a (AID 540; active = well fitted curve in the direction sought with a large enough effect; an effect the other way counts as inactive or inconclusive;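 also: cells exposed to compound for 40 h at 37 °C; plate controls were DMSO alone for no effect and tamoxifen control for full effect; nearly all actives have a fitted effect of over 45% in size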). As to conditions: N2a mouse neuroblastoma cell viability; activity change, negative = cytotoxicity: at 92.2 µM (top of the series). The essentials: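 Cytotoxicity was scored as loss of cellular ATP in N2a cells, a mouse neuroblastoma line. Compounds are applied in a qHTS concentration series for 40 hr at 37 °C.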
The nature of test [10]: Cell Viability - NIH 3T3 (AID 541; active = well fitted curve in the direction sought with a large enough effect; an effect the other way counts as inactive or inconclusive;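 also: cells exposed to compound for 40 hours; plate controls were DMSO alone for no effect and tamoxifen positive control for full effect; nearly all actives have a fitted effect of over 25% in size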). As to conditions: NIH 3T3 cell viability, qHTS; activity change, negative = cytotoxicity: at 92.2 µM (top of the series). In short, it runs like this: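 Cells seeded at 1000/well, rested 5 hr at 37 °C, then dosed and incubated 40 hr at 37 °C. CellTiter-Glo added, 20 min room temperature, luminescence read. AC50 by Hill fit.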
Test [11] is described as follows: Cell Viability - HUV-EC-C (AID 542; active = well fitted curve in the direction sought with a large enough effect; an effect the other way counts as inactive or inconclusive;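 also: cells exposed to compound for 40 hours; % is scaled to controls: 0 for no effect and ±100 for the full control effect; nearly all actives have a fitted effect of over 35% in size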). In short, it runs like this: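 Cells were seeded at 1000 per well and incubated 5 hr at 37 °C before compound addition. After 40 hr at 37 °C, CellTiter-Glo reagent was added for 20 min and luminescence read. AC50 values came from Hill-equation modelling.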
Test [12] can be described thus: Cell Viability - Mesenchymal (AID 546; active = well fitted curve in the direction sought with a large enough effect; an effect the other way counts as inactive or inconclusive;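 also: cells exposed to compound for 40 hours before reading; 0% = DMSO only and -100% = 100 µM tamoxifen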). In short, it runs like this:
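Human renal mesenchymal cells (glomerulus-derived), 1000 cells/well, 5 hr 37 °C pre-incubation; compound 40 hr, 37 °C; CellTiter-Glo, 20 min RT; luminescence; AC50 via Hill equation.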

Test [13] concerns the target Glucocorticoid receptor (Homo sapiens) (UniProt P04150). Kind of test: GR-EFC Redistribution (AID 451; calls by dose curve; also: potency is read from the fitted curve at half-maximal effect). The conditions noted are these: CHO-K1 GR-EFC translocation, beta-gal luminescence, 2 h. The essentials:
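CHO-K1 cells expressing nuclear EA and GR-ED fragments of b-gal; compounds titrated up to 46 uM final, 2 h at 37 C. GR nuclear translocation read as complemented b-gal luminescence after 1 h RT detection.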

Where “and” joins values, the source holds several entries; their conditions need not be identical. Equal entries are not always repeated. Results filed as inconclusive are left out. A structure can be active in one record and inactive in another. Calls of active or inactive are those of the source. Unless noted, calls follow the shape of the dose curve; as a rule, active = well fitted curve in either direction with a large enough effect (not every such curve was filed as active); inconclusive = small, poorly fitted or top-dose-only effect, or another doubt; inactive = flat fitted curve, though single readings scatter.

Chain of Glucocorticoid receptor (Homo sapiens) (P04150 whole entry, looked up, the tested form may be a part): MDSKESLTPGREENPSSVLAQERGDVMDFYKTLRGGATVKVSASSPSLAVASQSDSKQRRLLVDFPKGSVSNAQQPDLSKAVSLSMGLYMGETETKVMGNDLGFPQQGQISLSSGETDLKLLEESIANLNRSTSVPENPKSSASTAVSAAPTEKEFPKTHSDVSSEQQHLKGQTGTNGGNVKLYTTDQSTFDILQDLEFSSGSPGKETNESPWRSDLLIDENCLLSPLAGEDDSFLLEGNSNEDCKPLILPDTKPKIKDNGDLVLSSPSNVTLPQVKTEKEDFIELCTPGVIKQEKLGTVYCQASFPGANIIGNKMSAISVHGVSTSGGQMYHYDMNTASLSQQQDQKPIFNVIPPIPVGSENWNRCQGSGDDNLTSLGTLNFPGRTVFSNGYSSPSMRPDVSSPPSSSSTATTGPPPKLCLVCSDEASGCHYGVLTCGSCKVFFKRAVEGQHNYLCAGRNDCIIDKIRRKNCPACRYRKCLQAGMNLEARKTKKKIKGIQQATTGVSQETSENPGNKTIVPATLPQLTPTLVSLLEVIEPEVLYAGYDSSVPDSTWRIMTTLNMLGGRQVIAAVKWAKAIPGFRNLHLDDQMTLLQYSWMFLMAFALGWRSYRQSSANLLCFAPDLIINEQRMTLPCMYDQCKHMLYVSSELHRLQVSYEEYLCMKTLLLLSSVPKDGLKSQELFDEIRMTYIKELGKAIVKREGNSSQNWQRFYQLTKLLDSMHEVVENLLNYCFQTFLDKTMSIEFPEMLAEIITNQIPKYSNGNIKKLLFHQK
Chain of Cytochrome P450 1A2 (Homo sapiens) (P05177 whole entry, looked up): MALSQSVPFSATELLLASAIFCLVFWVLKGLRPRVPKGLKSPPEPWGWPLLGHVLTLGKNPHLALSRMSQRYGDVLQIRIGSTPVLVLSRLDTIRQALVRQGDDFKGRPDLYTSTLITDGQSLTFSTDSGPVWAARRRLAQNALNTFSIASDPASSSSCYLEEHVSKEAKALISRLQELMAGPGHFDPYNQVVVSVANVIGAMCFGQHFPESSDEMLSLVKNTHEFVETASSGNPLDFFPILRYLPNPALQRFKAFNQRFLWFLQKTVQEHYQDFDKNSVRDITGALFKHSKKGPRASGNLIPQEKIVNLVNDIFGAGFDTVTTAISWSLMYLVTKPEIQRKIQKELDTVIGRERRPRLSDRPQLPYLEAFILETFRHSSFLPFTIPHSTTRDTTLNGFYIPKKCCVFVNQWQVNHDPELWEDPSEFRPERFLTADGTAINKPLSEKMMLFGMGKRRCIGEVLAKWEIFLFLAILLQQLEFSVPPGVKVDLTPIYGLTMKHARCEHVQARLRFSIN
Chain of 3',5'-cyclic-AMP phosphodiesterase 4B (Homo sapiens) (Q07343 whole entry, looked up): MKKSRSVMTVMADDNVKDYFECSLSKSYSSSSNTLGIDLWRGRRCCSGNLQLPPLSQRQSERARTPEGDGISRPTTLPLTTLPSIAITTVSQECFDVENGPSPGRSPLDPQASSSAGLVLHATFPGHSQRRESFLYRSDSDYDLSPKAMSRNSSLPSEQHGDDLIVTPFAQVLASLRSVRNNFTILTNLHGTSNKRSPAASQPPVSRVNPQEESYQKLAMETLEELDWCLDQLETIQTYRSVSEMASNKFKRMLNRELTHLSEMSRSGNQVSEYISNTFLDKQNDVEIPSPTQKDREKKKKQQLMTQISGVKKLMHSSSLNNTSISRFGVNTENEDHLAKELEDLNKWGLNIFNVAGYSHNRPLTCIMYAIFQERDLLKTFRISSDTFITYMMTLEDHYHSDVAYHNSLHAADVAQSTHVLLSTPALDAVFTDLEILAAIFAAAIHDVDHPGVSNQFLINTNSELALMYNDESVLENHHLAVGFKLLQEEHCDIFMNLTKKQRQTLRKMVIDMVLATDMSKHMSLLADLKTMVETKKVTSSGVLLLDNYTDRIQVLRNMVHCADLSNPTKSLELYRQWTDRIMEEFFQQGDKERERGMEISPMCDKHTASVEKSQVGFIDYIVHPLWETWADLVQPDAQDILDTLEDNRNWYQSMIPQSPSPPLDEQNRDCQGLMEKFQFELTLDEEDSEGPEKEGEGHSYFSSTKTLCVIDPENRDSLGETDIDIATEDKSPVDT

With `Cc1cnc(C(=O)NCCc2ccc(S(=O)(=O)NC(=O)NC3CCCCC3)cc2)cn1`, the call in test [1], in [3] and in test [4] was inactive. For the same compound, the activity change, negative = inhibition was -11% (inactive) and -0.964% (inactive) in test [2] (at 17.2 µM (top of the series)); -4.17% (inactive) in test [2] (at 38 µM (top of the series)). Besides, the Potency entry in test [5] is “inactive”.

For the compound `COc1cc2nc(N3CCN(C(=O)c4ccco4)CC3)nc(N)c2cc1OC`, the Potency entry in test [6] and in test [5] was “inactive” in each case. The compound was classed as inactive in test [3] and in test [4].

For `CN1CCN2c3ccccc3Cc3ccccc3C2C1` (configuration not stated), the call in [1] and in test [3] was inactive. Further, in test [7], the Potency was > 20.6 µM (inactive).

In the case of `Clc1ccc(C(c2ccccc2Cl)C(Cl)Cl)cc1` (configuration not stated), in test [8], the Potency was > 92 µM (inactive). Further, in [9], the activity change, negative = cytotoxicity was -100% (active). The Potency result in [10] was “inactive”. Further, the compound was classed as inactive in test [11] and in test [12].

In the case of `O=C(CCCN1CCC(O)(c2ccc(Cl)cc2)CC1)c1ccc(F)cc1`, the compound was classed as inactive in test [1], in test [3] and in test [4]. Besides, the activity change, negative = inhibition in test [2] (at 38 µM (top of the series)) was -17.8% (inactive). Moreover, in test [5], the Potency entry was “inactive”.

Consider `CN(Cc1cnc2nc(N)nc(N)c2n1)c1ccc(C(=O)N[C@@H](CCC(=O)O)C(=O)O)cc1`, for which the Potency entry in test [6] and in [5] was “inactive” each time. For the same compound, the call in test [4] was inactive.

For the compound `NC(CO)C(=O)NNCc1ccc(O)c(O)c1O` (configuration not stated), the compound was classed as inactive in test [1] and in test [3]. Also, the activity change, negative = inhibition in [2] (at 17.2 µM (top of the series)) is 13.6% (inactive).

On to `O=C(c1ccc(F)cc1)C1CCN(CCn2c(=O)[nH]c3ccccc3c2=O)CC1`, for which the call in test [1], in [3] and in test [4] was inactive. Besides, the activity change, negative = inhibition in test [2] (at 17.2 µM (top of the series)) was -11.4% (inactive) and -13.2% (inactive). The Potency is > 46 µM (inactive) and > 20.6 µM (inactive) in [7]; > 46 µM (inactive) and > 20.6 µM (inactive) in test [13]. Besides, the Potency result in [5] is “inactive”.

Turning to `O=c1c(O)c(-c2ccc(O)c(O)c2)oc2cc(O)cc(O)c12`, in test [5], the Potency result was “inactive”.

As for `CCCNCC(O)COc1ccccc1C(=O)CCc1ccccc1` (configuration not stated), the call in [1] and in test [3] was inactive.

In the case of `O=C(C1CCCCC1)N1CC(=O)N2CCc3ccccc3C2C1` (configuration not stated), the call in [1] and in test [3] was inactive. In addition, the activity change, negative = inhibition in test [2] (at 17.2 µM (top of the series)) is -4.85% (inactive) and -1.54% (inactive). For the same compound, the Potency in test [7] is > 20.6 µM (inactive).

As to `CNCCCC12CCC(c3ccccc31)c1ccccc12`, the compound was called inactive in test [1], in test [3] and in test [4]. Besides, the Potency in test [7] is > 46 µM (inactive) and > 20.6 µM (inactive); in [13] it was > 46 µM (inactive) and > 20.6 µM (inactive). Further, the Potency entry in test [5] was “inactive”.

As for `CN1CCN(C2=Nc3cc(Cl)ccc3Nc3ccccc32)CC1`, the compound was called inactive in [1], in test [3] and in test [4]. Also, the activity change, negative = inhibition in test [2] (at 38 µM (top of the series)) is -49.7% (active). The Potency was > 46 µM (inactive) and > 20.6 µM (inactive) and 2.68 µM (active) in [7]; > 46 µM (inactive) and > 20.6 µM (inactive) in test [13]. In addition, the Potency result in test [5] was “inactive”.

`OCCN1CCN(CCCN2c3ccccc3Sc3ccc(C(F)(F)F)cc32)CC1`: the call in [1], in test [3] and in test [4] was inactive. In addition, the Potency was > 46 µM (inactive) and > 20.6 µM (inactive) in test [7]; > 46 µM (inactive) and > 20.6 µM (inactive) in test [13]. The Potency entry in test [5] is “inactive”.

Take `CCOC(=O)Nc1ccc(NCc2ccc(F)cc2)nc1N`: the call in test [1], in [3] and in test [4] was inactive. The activity change, negative = inhibition in test [2] (at 38 µM (top of the series)) was -3.88% (inactive). The Potency in test [7] and in test [13] was > 46 µM (inactive) in each case. Moreover, the Potency entry in test [5] was “inactive”.

For the compound `COc1cc2nc(N3CCN(C(=O)C4COc5ccccc5O4)CC3)nc(N)c2cc1OC` (configuration not stated), the outcome in test [1] and in test [3] was inactive.

For the compound `COC(=O)Nc1nc2ccc(C(=O)c3cccs3)cc2[nH]1`, the Potency in [6] is 5.01 µM (active) and 1.58 µM (active) and 794 nM (active); in [7] it was > 46 µM (inactive) and > 20.6 µM (inactive); in test [13] it was > 46 µM (inactive) and > 20.6 µM (inactive). For the same compound, the activity change, negative = inhibition in [2] (at 17.2 µM (top of the series)) is -68.4% (active). The compound was classed as inactive in test [3] and in test [4]. Besides, in test [5], the Potency entry is “inactive”.

`Cc1ccc(C(=O)Nc2ccc(S(=O)(=O)O)c3cc(S(=O)(=O)O)cc(S(=O)(=O)O)c23)cc1NC(=O)c1cccc(NC(=O)Nc2cccc(C(=O)Nc3cc(C(=O)Nc4ccc(S(=O)(=O)O)c5cc(S(=O)(=O)O)cc(S(=O)(=O)O)c45)ccc3C)c2)c1`: the compound was called inactive in test [1] and in test [4]. Moreover, the activity change, negative = inhibition in [2] (at 38 µM (top of the series)) is -19.8% (inactive). Besides, the Potency in test [7] and in test [13] was > 46 µM (inactive) in each case. In test [5], the Potency entry was “inactive”.

For `O=C(c1ccc(OCCN2CCCCC2)cc1)c1c(-c2ccc(O)cc2)sc2cc(O)ccc12`, the outcome in [1] and in [3] was inactive. The Potency in test [7] is > 46 µM (inactive) and > 20.6 µM (inactive); in test [13], > 46 µM (inactive) and > 20.6 µM (inactive). Moreover, the Potency entry in test [5] is “inactive”.

Regarding `O=C1c2c(O)ccc(O)c2C(=O)c2c(NCCNCCO)ccc(NCCNCCO)c21`, the compound was classed as inactive in test [3] and in test [4]. The Potency in [7] was > 46 µM (inactive) and > 20.6 µM (inactive); in test [13], > 46 µM (inactive) and > 20.6 µM (inactive). Besides, the Potency result in [5] was “inactive”.

Take `CCc1cccc2c3c([nH]c12)C(CC)(CC(=O)O)OCC3` (configuration not stated): the compound was classed as inactive in test [1] and in [3]. For the same compound, the activity change, negative = inhibition in test [2] (at 17.2 µM (top of the series)) was 12.2% (inactive).
